SW480 rerep: A quantitative high throughput screen for small molecules that induce DNA re-replication in SW480 colon adenocarcinoma cells; SW480 DNA re-replication, Hoechst DNA content imaging, 48 h; Potency, µM (titrated, usually from 46.1 µM), for inactives: top-dose re-replication activation, hits mostly activators; 340,000 tested, 1.8% active; note: % of control where 0% means no effect; nearly all actives have a fitted effect of over 55% in size
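DNA re-replication was detected as more nuclei of elevated Hoechst intensity after 48 hr exposure to compound (23 nL pinned per well of 250 cells).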
MCF10A rereplic: A quantitative high throughput screen for small molecules that induce DNA re-replication in MCF 10a normal breast cells; MCF 10A DNA re-replication, Hoechst nuclear intensity, 48 h; Potency, µM (top dose mostly 46.1 µM), for the others: at the top dose activity, positive = re-replication, hits mostly activators; 350,000 tested, 2.9% active; AID 624296, 2012; note: % of control where 0% means no effect; nearly all actives have a fitted effect of over 50% in size
KB-3-1 cytotox: qHTS assay for MDR1-selective chemotherapeutics: Primary screen using the parental adenocarcinoma cell KB-3-1; KB-3-1 viability, CellTiter-Glo ATP luminescence, 72 h; Potency, µM (titrated, usually from 46.1 µM), most hits filed as cytotoxic; 400,000 tested, 1.4% active; note: % is set by controls: 0 for no effect and ±100 for the full control effect; nearly all actives have a fitted effect of over 60% in size
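72 h, 37 °C compound treatment of KB-3-1 parental cells; CellTiter-Glo added, 10 min, luminescence read. Data corrected against DMSO-only plates and normalized before curve fitting.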
PINK1 expr mod: A Quantitative High throughput Screen to Identify Chemical Modulators of PINK1 Expression. Potency, µM (titrated, usually from 76.6 µM), for inactives: at the top dose activation (PINK1 increase), most hits filed as activators. 410,000 tested, 0.2% active. PINK1 immunofluorescence, high-content cytometry, 24 h; active = well fitted activation curve with a large enough effect; inconclusive = small, poorly fitted or top-dose-only effect; cell line not stated here; note: % of control where 0% means no effect; nearly all actives have a fitted effect of over 65% in size
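Measures PINK1 amount and localization on or inside mitochondria by immunofluorescence. Stable cells get compounds at 5 concentrations for 24 hours before fixation and staining; CCCP controls included.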
12-LOX inh: Primary qHTS assay for inhibitors of human arachidonate 12S-lipoxygenase (ALOX12): Round 2; Potency, µM (series often up to 108 µM), for inactives: top-dose activity change, negative = inhibition, actives largely listed as inhibitors; AID 1671190, 2021; Polyunsaturated fatty acid lipoxygenase ALOX12 (Homo sapiens), P18054; 580,000 tested, 1.1% active; purified 12hLO, xylenol orange hydroperoxide absorbance; note: % is set by controls: 0 for no effect and ±100 for the full control effect
Target sequence (P18054 whole entry, looked up): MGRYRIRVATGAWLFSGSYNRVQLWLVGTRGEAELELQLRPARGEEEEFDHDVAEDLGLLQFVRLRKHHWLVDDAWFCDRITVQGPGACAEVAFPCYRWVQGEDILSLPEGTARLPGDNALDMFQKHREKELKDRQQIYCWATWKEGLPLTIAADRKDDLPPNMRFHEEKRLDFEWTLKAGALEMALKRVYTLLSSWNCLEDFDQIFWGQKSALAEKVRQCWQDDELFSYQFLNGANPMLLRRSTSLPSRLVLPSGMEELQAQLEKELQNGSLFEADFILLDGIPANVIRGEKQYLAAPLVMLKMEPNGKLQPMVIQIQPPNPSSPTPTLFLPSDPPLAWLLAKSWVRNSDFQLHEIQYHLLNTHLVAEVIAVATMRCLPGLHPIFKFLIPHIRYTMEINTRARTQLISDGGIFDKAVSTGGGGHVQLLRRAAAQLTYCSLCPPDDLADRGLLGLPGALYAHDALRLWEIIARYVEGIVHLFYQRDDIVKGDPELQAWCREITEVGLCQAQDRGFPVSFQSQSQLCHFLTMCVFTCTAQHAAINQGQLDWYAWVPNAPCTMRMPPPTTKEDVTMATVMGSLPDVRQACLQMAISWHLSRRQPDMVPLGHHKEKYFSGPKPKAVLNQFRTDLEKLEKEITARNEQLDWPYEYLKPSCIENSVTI
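Purified human 12hLO (150 nM final) in 25 mM Hepes, 0.01% Triton X-100, pH 7.0 was preincubated 15 min at room temperature with compound. Then 40 uM arachidonic acid was added, 30 min. Hydroperoxide was read by Fe-XO absorbance ratio 573/405 nm.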
KB-V1 MDR tox: qHTS assay for MDR1-selective chemotherapeutics: Primary screen using the drug-selected MDR subline cells KB-V1; KB-V1 MDR cells viability, CellTiter-Glo, 72 h; 400,000 tested, 3.4% active; AID 1347076, 2019; Potency, µM (highest dose often 46.1 µM), most hits filed as cytotoxic; note: % is set by controls: 0 for no effect and ±100 for the full control effect; nearly all actives have a fitted effect of over 60% in size
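KB-V1 cells (P-gp-expressing MDR subline of KB-3-1) in phenol-red-free DMEM with 10% FBS were exposed to library compounds over a concentration series for 72 h at 37 degrees C. Viability read by CellTiter-Glo luminescence; concentration-effect curves fitted after normalization.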
* marks the source's active call; other numbers are inactive results; i = inactive; ? = inconclusive; nt = no result shown; ! = not confirmed by another sample; [ ] = dose if it differs, or a comment. The list is not random: actives were taken first. Their share in the collection is about 5.8%. Unless noted, calls come from the whole dose curve; as a rule, active = well fitted curve in the direction sought with a large enough effect; inconclusive = small, poorly fitted or top-dose-only effect, or another doubt; inactive = no such curve, though single readings can be large; an effect the other way counts as inactive or inconclusive. Potency is the fitted concentration of half-maximal effect.

SMILES	SW480 rerep	MCF10A rereplic	KB-3-1 cytotox	PINK1 expr mod	12-LOX inh	KB-V1 MDR tox
O=C(Nc1cccnc1)c1ccc(Br)s1	18.6%	2.1%	i	-0.3%[38.3 µM]	-58.8%	?
CC(NC(=O)C(C)(C)C)C(=O)NCC1CC1 (stereo unspecified)	nt	nt	nt	nt	6.8%	nt
O=C(O)COc1ccc2c(c1)O/C(=C\c1cccs1)C2=O	16.4µM*	?	i	1.5%	?	i
O=S(=O)(c1ccc(Sc2nnnn2C2CC2)nc1)N1CCOCC1	nt	nt	nt	nt	3.4%	nt
O=C(NCC1CCCO1)c1ccccc1NS(=O)(=O)c1cc([N+](=O)[O-])ccc1Cl (stereo unspecified)	3.5%	6.0%	?	2.3%	-14.5%	16.4µM*
CCc1ccccc1NC(=O)CN(C)C(=O)CSc1nc2cc(Cl)ccc2s1	?	-49.5%	i	17.0%	-13.9%	14.6µM*
Cc1cc(C(=O)NNC(=S)NCc2ccco2)n(C)n1	8.1%	15.2%	i	-2.1%	0.0%	i
Nc1cnn(C2OC(CO)C(O)C2O)c(=O)n1 (stereo unspecified)	-5.0%	1.0%	2.31µM*	3.9%	38.4%	4.11µM*
C[C@@H](C(=O)NCC1CC1)[C@@H]1C[C@@]1(C)[C@@H](NC(=O)OCc1ccccc1)c1ccccc1	?	8.1%	i	3.4%	3.5%	i
COc1cc2c(cc1OC)C(c1ccco1)CC(=O)N2 (stereo unspecified)	-21.9%	-0.8%	i	1.2%	-2.6%	i
Cc1ccc2[nH]c(=O)c(CN(Cc3cccs3)C(=S)NCc3ccco3)cc2c1	8.7%	13.5%	i	-0.1%	?	18.4µM*
O=C(NC12CC3CC(CC(C3)C1)C2)c1ccc([N+](=O)[O-])o1	?	8.2µM*	5.17µM*	0.0%	0.0%	i
Cc1ccc(S(=O)(=O)Nc2ccccc2CNc2ccccn2)cc1	-3.0%	0.9%	?	0.7%	-16.6%	20.6µM*
COc1ccccc1CN1C(=O)COC[C@@H]1[C@H](O)c1ccc(NC(=O)c2ccccc2)cc1	nt	nt	nt	nt	-14.1%	nt
Cc1cc(NC(=O)CSc2nnc(-c3ccccc3)o2)no1	-6.4%	-1.3%	i	0.8%	11.1%	i
CCC(C)NC(=O)c1cc(-c2cccs2)nc2ccccc12 (stereo unspecified)	-4.5%	15.7%	i	12.7%	?	i
COc1cc(C(=O)NCc2cccc3ccccc23)cc(Cl)c1OC	15.0%	?	i	-0.5%	-1.6%	18.4µM*
COc1ccc(S(=O)(=O)N2CCC(C(=O)NC3CCCCC3)CC2)cc1OC	?	0.4%	i	8.7%	-4.1%	i
Cc1ccc(S[C@@H](CCN2CC[C@H](C)CCC2=O)c2ccccc2)cc1	-5.8%	?	?	-1.1%	?	11.6µM*!
c1ccc(-c2nnc3sc(CN4CCC5(CC4)OCCO5)cn23)cc1	-2.1%	-2.9%	i	13.9%[38.3 µM]	-0.5%	20.6µM*
CCCNC(=S)NCCN1CCCCC1	1.8%	2.7%	i	-2.5%	0.631µM*	i
O=C1OCCN1C(=O)[C@H]1[C@H](c2ccccc2)C(c2cccc(Cl)c2)=NN1c1ccc(Br)cc1	2.06µM*	?	i	6.0%	-9.9%	i
CCOC(=O)C(Nc1ccc2ccccc2c1)C(=O)OCC	13µM*	4.61µM*	i	5.0%	-21.8%	i
Cc1cn2nnc(C(=O)NCc3ccc(C(C)C)cc3)c2c(=O)[nH]1	nt	nt	nt	nt	19.9%	nt
COc1ccc(NC(=O)CN2C(=O)NC3(CCOCC3)C2=O)cc1OC	nt	nt	nt	nt	7.5%	nt
SMILES	SW480 rerep	MCF10A rereplic	KB-3-1 cytotox	PINK1 expr mod	12-LOX inh	KB-V1 MDR tox
Cc1cccc(C)c1NC(=O)CCCSc1nnc(-c2ccc(F)cc2)n1-c1ccccc1	1.6%	?	16.4µM*	0.9%	-19.1%	2.31µM*
O=C(/C=C/c1ccccc1O)c1ccc(Br)cc1	nt	nt	nt	nt	-70.2%	nt
CCOc1cc(C2C3=C(CCCC3=O)Nc3ccc4ncccc4c32)ccc1O (stereo unspecified)	18.4µM*	?	13µM*	4.5%	-8.0%	i
C=CCn1c(N)c(C(=O)Nc2ccc(C)cc2)sc1=S	-7.3%	6.3%	i	3.5%	26.2%	18.4µM*
Cc1ccc(/C(N)=N/OC(=O)C23CC4CC(CC(C4)C2)C3)cc1	0.7%	18.4µM*	?	-1.2%	0.0%	?
COC(=O)C1=CNC=C(C(=O)OC)C1c1ccccc1Cl	?	?	i	0.3%	?	i
Cc1cccc(Nc2nc(N3CCCC3)nc(N3CCCC3)n2)c1	?	20.6µM*	i	10.5%[38.3 µM]	?	9.2µM*
CCn1nccc1C(=O)N1CCC2(CC1)NCCc1c2[nH]c2ccccc12	nt	nt	nt	nt	54.9%	nt
Cc1ccc(N(C)S(=O)(=O)c2cccc(C(=O)OCC(=O)N3CCCC(C)C3)c2)cc1 (stereo unspecified)	-4.8%	9.4%	i	0.9%	-18.9%	20.6µM*
CC(=O)N1N=C(c2ccco2)CC1c1ccco1 (stereo unspecified)	-2.3%	0.7%	i	0.8%	0.0%	i
CCOC(=O)c1ccc(N2C(=O)c3[nH]nc(-c4ccccc4)c3C2c2ccc(CC)cc2)cc1 (stereo unspecified)	nt	nt	?	1.9%	?	23.1µM*
C=CCN(c1ccccc1)S(=O)(=O)c1cccc(C(=O)NC2CCN(Cc3ccccc3)CC2)c1	?	?	20.6µM*	-2.1%	-22.2%	?
Oc1cc2c(cc1O)[C@@H](c1ccccc1)CNCC2	19.3%	18.4µM*	i	1.0%	?	i
COc1ccc(C2CC(O)(c3ccccc3)Oc3cc(OC)cc(OC)c32)cc1 (stereo unspecified)	-3.8%	20.6µM*	?	1.1%	-18.6%	i
Cc1ccc(C(=O)C(C#N)C(=O)Nc2ccccc2C)cc1C (stereo unspecified)	nt	nt	nt	nt	-10.3%	nt
CCCCNc1cc(C)nc(NCc2ccccc2)n1	-2.4%[9.22 µM]	25.5%	6.51µM*	?	nt	5.8µM*
Clc1nc(NC2CCCCC2)c2cn[nH]c2n1	-12.3%	17.6%	?	-0.8%	-3.3%	i
Cc1c(CCC(=O)NCc2ccc(F)cc2)c(=O)oc2c(C)c(O)ccc12	nt	nt	nt	nt	-3.2%	nt
Cc1ccc(OCCCn2ccnc2)c(Br)c1	9.7%	2.8%	i	-1.7%	?	?

Screening data deposited in PubChem by National Center for Advancing Translational Sciences (NCATS).
